Source: PubChem BioAssay (NCI)
About 79,000 compounds went through this panel and 15% of them were active in at least one assay; those are over-represented in the sample as a whole. A number with no mark means an inactive call. Calls of active or inactive are those of the source. Rule as the data show it: active = growth inhibition above about 70%; inactive = the rest.

Assay: NCI Yeast Anticancer Drug Screen. Data for the rad14 strain (AID 159);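 also: 0% = growth of vehicle-treated control cultures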
Conditions: S. cerevisiae rad14 strain growth inhibition, stronger effect = higher value
Method: Growth inhibition of yeast strains with defined genetic alterations is measured as a screen for potential anti-cancer activity. Selected strains with alterations in DNA damage repair or cell cycle control were exposed to compounds and growth inhibition was measured relative to vehicle treated controls. The strain used in this assay is rad14

CCOC(=O)CC1(C)/C(=N\Nc2ccc([N+](=O)[O-])cc2[N+](=O)[O-])CCC2C1CCC1(C)C(C(C)CCCC(C)C)CCC21 (stereo not given)
growth inhibition (at 1.2 µM): 0% | growth inhibition (at 3.7 µM): -2% | growth inhibition (at 11.0 µM): -4% | growth inhibition (at 33.0 µM): -3% | growth inhibition (at 100.0 µM): -3%

S=C(NCc1ccccn1)N/N=C/c1ccccn1
growth inhibition (at 1.2 µM): 98% (active) | growth inhibition (at 3.7 µM): 99% (active) | growth inhibition (at 11.0 µM): 99% (active) | growth inhibition (at 33.0 µM): 99% (active) | growth inhibition (at 100.0 µM): 99% (active)

Cc1ccccc1NC(=O)c1c(C)oc2c1C(=O)c1ccccc1C2=O
growth inhibition (at 1.2 µM): -45% | growth inhibition (at 3.7 µM): -28% | growth inhibition (at 11.0 µM): -26% | growth inhibition (at 33.0 µM): 12% | growth inhibition (at 100.0 µM): 93% (active)

Cn1c(-c2ccc(/C=N\N3CCN(/N=C/c4ccc(-c5c[n+]6ccsc6n5C)cc4)CC3)cc2)c[n+]2ccsc12
growth inhibition (at 1.2 µM): 16% | growth inhibition (at 3.7 µM): 10% | growth inhibition (at 11.0 µM): 9% | growth inhibition (at 33.0 µM): 14% | growth inhibition (at 100.0 µM): 59%

O=C1c2ccccc2C(=O)c2c(O)c(NCCNCCO)cc(O)c21
growth inhibition (at 1.2 µM): -5% | growth inhibition (at 3.7 µM): -2% | growth inhibition (at 11.0 µM): 40% | growth inhibition (at 33.0 µM): 95% (active) | growth inhibition (at 100.0 µM): 95% (active)

c1ccc2c(c1)N=C1CCCC3CCCC123 (stereo not given)
growth inhibition (at 1.2 µM): -3% | growth inhibition (at 3.7 µM): -7% | growth inhibition (at 11.0 µM): 3% | growth inhibition (at 33.0 µM): 3% | growth inhibition (at 100.0 µM): 97% (active)

COc1cc([C@@H]2c3cc4c(cc3[C@@H](NC(=O)NO)[C@H]3COC(=O)[C@H]23)OCO4)cc(OC)c1O
growth inhibition (at 1.2 µM): -4% | growth inhibition (at 3.7 µM): -4% | growth inhibition (at 11.0 µM): -6% | growth inhibition (at 33.0 µM): -2% | growth inhibition (at 100.0 µM): 8%

CNC(=S)N/N=C(/C)CCC/C(C)=N/NC(=S)NC
growth inhibition (at 1.2 µM): 30% | growth inhibition (at 3.7 µM): 44% | growth inhibition (at 11.0 µM): 61% | growth inhibition (at 33.0 µM): 61% | growth inhibition (at 100.0 µM): 52%
